# Unmarked numbers belong to inactive results. Inconclusive results are not listed. A call without a number means that no potency is given here. The source made the active and inactive calls. Unless noted, calls come from the whole dose curve; as a rule, active = well fitted curve in the direction sought with a large enough effect; inconclusive = small, poorly fitted or top-dose-only effect, or another doubt; inactive = no such curve, though single readings can be large; an effect the other way counts as inactive or inconclusive.
# How the values were obtained:
# [1] = Cell Viability - HepG2 (AID 433; calls by dose curve;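 note: potency is the fitted concentration of half-maximal effect; cells exposed to compound for 40 hours; potency for ATP loss meaning cytotoxicity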); conditions: qHTS
# Summary of the method: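 Read-out is luciferase-based quantitation of cellular ATP as a measure of viable HepG2 cells after 40 h treatment at 37 °C. Signal decrease is scaled between DMSO-only and 100 uM tamoxifen controls, with AC50 fitted by the Hill equation.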
# [2] = Cell Viability - MRC5 (AID 434; calls by dose curve;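 note: potency is the fitted concentration of half-maximal effect; cells exposed to compound for 40 hours at 37 °C; potency reflects cytotoxicity seen as loss of intracellular ATP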); conditions: MRC5 lung fibroblast viability, qHTS
# Summary of the method: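 AC50 values come from Hill-equation fits of intracellular ATP loss, measured by CellTiter-Glo luminescence. Normal lung fibroblasts (MRC5) had 40 hr compound treatment at 37 C, normalized between DMSO and 100 uM tamoxifen.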
# [3] = target: Mitogen-activated protein kinase 10 (Mus musculus) (UniProt Q61831); test: JNK3 AlphaScreen Assay (AID 530; active = well fitted curve in either direction with a large enough effect, not every such curve was filed as active;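 note: kinase came from lysate of stimulated human HepG2 cells; signal reports phosphorylation of biotinylated GST-cJun 1-79 at Ser73 with 10 µM ATP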)
# Summary of the method: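 Kinase buffer: 20 mM Tris-HCl pH 7.6, 10 mM MgCl2, 1 mM DTT, 0.1 mM Na3VO4, 0.01% Tween-20; ATP 10 uM. Substrate biotin-GST-cJun(1-79), enzyme from activated HepG2 lysates. Detection by Ser73 phospho-antibody AlphaScreen.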
# [4] = Cell Viability - N2a (AID 540); conditions: N2a mouse neuroblastoma cell viability; at 92.2 µM (top of the series);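 note: cells exposed to compound for 40 h at 37 °C; nearly all actives have a fitted effect of over 45% in size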
# Summary of the method: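 In this qHTS cytotoxicity screen, ATP-dependent luciferase luminescence reports viable N2a cells after a 40 hr compound exposure in complete culture medium. Potencies are AC50 values from standard Hill equation fits.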
# [5] = Cell Viability - HUV-EC-C (AID 542);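 note: cells exposed to compound for 40 hours; nearly all actives have a fitted effect of over 35% in size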
# Summary of the method: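 Concentration-dependent ATP loss in HUV-EC-C cells is the measure. Exposure lasts 40 hr at 37 °C; luminescence follows CellTiter-Glo addition, and Hill fits give AC50.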
# [6] = Cell Viability - SH-SY5Y (AID 544); conditions: SH-SY5Y neuroblastoma cell viability; viability change, negative = cytotoxic: at 92.2 µM (top of the series);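 note: cells exposed to compound for 40 hours; nearly all actives have a fitted effect of over 55% in size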
# Summary of the method: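 Quantitative HTS in SH-SY5Y neuroblastoma cells, 40 hr treatment at 37 °C, ATP content by luciferase luminescence; AC50 from Hill fits.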
# [7] = Cell Viability - Renal Proximal Tubule (AID 545); conditions: renal proximal tubule cells viability; at 91.7 µM (top of the series), primary cells of rat origin unless noted;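 note: cells exposed to compound for 40 hours; nearly all actives have a fitted effect of over 40% in size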
# Summary of the method: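 Luminescent ATP signal (CellTiter-Glo) served as the viability read-out after 40 hr compound exposure of freshly isolated rat proximal tubule cells at 37 °C. Concentration-dependent ATP loss was fitted with the Hill equation to give AC50.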
# [8] = Cell Viability - Mesenchymal (AID 546);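 note: cells exposed to compound for 40 hours before reading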
# Summary of the method: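 CellTiter-Glo luminescence (intracellular ATP, 20 min room temperature) after 40 hr compound exposure at 37 °C of 1000 glomerulus-derived human kidney mesenchymal cells/well; AC50 values obtained by fitting qHTS concentration-response data to the Hill equation.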
# [9] = Cellular Toxicity (caspase-3) HepG2 (AID 654);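 note: cells exposed to compound for 16 hours before reading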
# Summary of the method: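 Concentration-response AC50 values reflect caspase-3/7 induction in HepG2 cells after 16 hours of compound exposure, quantified by luminescence from liberated aminoluciferin and referenced to 100 uM tamoxifen as full stimulation.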
# [10] = Cellular Toxicity (caspase-3) Jurkat (AID 655); conditions: Jurkat caspase-3 activation, luminescence, DMSO = 0%, tamoxifen = 100%; at 92.2 µM (top of the series);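 note: cells exposed to compound for 16 h at 37 °C before reading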
# Summary of the method: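 5000 Jurkat cells/well; compound 16 hr, 37 °C; Caspase-Glo 3/7 added, 20 min RT; luminescence read. Norm: DMSO = 0%, tamoxifen 100 uM = 100%. AC50, Hill model.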
# [11] = Cellular Toxicity (caspase-3) HUV-EC-C (AID 656)
# Summary of the method: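 qHTS; HUV-EC-C, 1000 cells/well; 5 hr settle, 16 hr cmpd, 37°C; Caspase-Glo 3/7, 20 min RT; luminescence. Norm: DMSO = 0%, tamoxifen 100 uM = 100%. Hill-fit AC50.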
# [12] = Cellular Toxicity (caspase-3) SHSY5Y (AID 657)
# Summary of the method: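 qHTS, SH-SY5Y, 1500 cells/well, 5 h pre-incubation 37 °C; compound 16 h 37 °C; Caspase-Glo 3/7 1 h RT; luminescence. Norm.: DMSO = 0, 10 uM staurosporine = 100%. Hill fit → AC50.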
# [13] = Cellular Toxicity (caspase-3) BJ (AID 658)
# Summary of the method: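 Caspase-Glo 3/7 luminescence, read 1 hr after reagent at room temperature, in normal BJ fibroblasts exposed 16 hours at 37 °C. AC50 values from Hill-equation concentration-response, scaled between DMSO basal and 10 uM staurosporine as 100%.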
# [14] = Cellular Toxicity (caspase-3) MRC-5 (AID 659)
# Summary of the method: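 Luminescent Caspase-Glo 3/7 read-out (1 h, room temperature) after a 16 h, 37 °C compound exposure of MRC-5 lung fibroblasts at 1500 cells/well. Concentration-response AC50 from Hill equation; 0% DMSO, 100% 10 uM staurosporine.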
# [15] = Cellular Toxicity (caspase-3) Mesangial (AID 660);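 note: combined caspase 3 and 7 activity read by Caspase-Glo luminescence; cells exposed to compound for 16 h before the caspase read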
# Summary of the method: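 AC50 values come from Hill-equation fits of caspase 3/7 activation, measured as Caspase-Glo luminescence in human glomerular mesangial cells exposed to compound for 16 h at 37 °C; 100% set by 100 uM tamoxifen.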
# [16] = Cellular Toxicity (caspase-3) SK-N-SH (AID 661)
# Summary of the method: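 Apoptosis readout in SK-N-SH neuroblastoma: Caspase-Glo 3/7 luminescence following 16 hr treatment in complete culture medium. Normalization used DMSO and 10 uM staurosporine controls.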
# [17] = Cellular Toxicity (caspase-3) H-4-II-E (AID 663);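 note: cells exposed to compound for 16 hr before readout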
# Summary of the method: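 Caspase 3/7 activation measured by luminescent aminoluciferin substrate cleavage after 16 hr compound treatment of H-4-II-E cells in complete medium. Increase normalized between DMSO (basal) and 100 uM tamoxifen (100%); Hill-equation AC50 from concentration-response.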
# [18] = Cellular Toxicity (caspase-3) Hek293 (AID 664);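 note: cells exposed to compound for 16 h at 37 °C before readout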
# Summary of the method: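 Apoptosis readout: Caspase-Glo 3/7 signal in human HEK293 cells following 16-hour compound incubation. Responses scaled between DMSO baseline and 100 uM tamoxifen.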
# [19] = Cellular Toxicity (caspase-3) N2a (AID 665); conditions: N2a cells, luminescence, normalized: DMSO 0%, 10 µM staurosporine 100%; at 92.2 µM (top of the series);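 note: compound exposure lasted 16 h at 37 °C before readout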
# Summary of the method: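 Concentration-response qHTS: compound-induced caspase-3/7 luminescence in N2a cells (16 h, 37 °C), relative to DMSO and 10 uM staurosporine controls; AC50 obtained using the standard Hill equation.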
# [20] = target: Cytochrome P450 3A4 (Homo sapiens) (UniProt P08684); test: qHTS Assay for Inhibitors and Substrates of Cytochrome P450 3A4 (AID 884); note: potency is the fitted concentration of half-maximal effect; nearly all actives have a fitted effect of over 50% in size
# Summary of the method: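 Luminescent readout of luciferin produced by CYP3A4 (20 nM) dealkylation of Luciferin-PPXE, 25 uM (its KM). NADPH-driven reaction ran 60 min at RT after 10 min compound preincubation; data scaled to 57 uM ketoconazole as 100% inhibition.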
# [21] = target: Cytochrome P450 3A4 (Homo sapiens) (UniProt P08684); test: qHTS Assay for Activators of Cytochrome P450 3A4 (AID 885); note: nearly all actives have a fitted effect of over 65% in size
# Summary of the method: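 Luminescent readout of luciferin formed from 25 uM Luciferin-PPXE (KM level) by 20 nM CYP3A4 in 200 mM KPO4, with 60 min NADPH-driven reaction at room temperature after 10 min compound exposure. Ketoconazole (57 uM) defined 100% inhibition.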
# [22] = Cell Viability - LYMP2-001 (AID 921);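 note: cells exposed to compound for 24 h at 37 °C; nearly all actives have a fitted effect of over 70% in size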
# Summary of the method: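 Steps: seed 2500 lymphoblastoid cells/well; 5 hr, 37 C; add compound; 24 hr, 37 C; CellTiter-Glo reagent, 30 min room temperature; read luminescence. Concentration-response modeled by Hill equation for AC50.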
# Chain of Cytochrome P450 3A4 (Homo sapiens) (P08684 whole entry, looked up): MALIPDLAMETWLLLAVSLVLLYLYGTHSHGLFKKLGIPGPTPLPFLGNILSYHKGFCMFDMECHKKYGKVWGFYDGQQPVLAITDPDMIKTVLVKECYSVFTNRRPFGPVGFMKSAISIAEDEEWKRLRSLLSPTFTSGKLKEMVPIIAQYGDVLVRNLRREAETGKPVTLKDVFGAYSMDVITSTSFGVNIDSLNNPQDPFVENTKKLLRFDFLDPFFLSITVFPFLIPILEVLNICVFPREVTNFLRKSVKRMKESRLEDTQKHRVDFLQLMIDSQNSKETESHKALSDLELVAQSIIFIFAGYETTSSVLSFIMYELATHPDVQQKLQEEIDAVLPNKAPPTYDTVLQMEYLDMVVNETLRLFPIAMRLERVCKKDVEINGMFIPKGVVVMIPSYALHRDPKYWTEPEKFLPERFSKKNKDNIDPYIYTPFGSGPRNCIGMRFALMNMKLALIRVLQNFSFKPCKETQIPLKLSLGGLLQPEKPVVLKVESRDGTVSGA
smiles,measurement,setting,value
COC1=CC(=O)O[C@@H](/C=C/c2ccc3c(c2)OCO3)C1,Potency,[1],> 92 µM
same,Potency,[2],> 92 µM
same,outcome,[3],inactive
same,"activity change, negative = cytotoxicity",[4],-10.4%
same,Potency,[5],inactive
same,Potency,[6],inactive
same,"activity change, negative = cytotoxicity",[7],-14.1%
same,outcome,[8],inactive
same,outcome,[9],inactive
same,caspase-3 activation,[10],-10%
same,outcome,[11],inactive
same,outcome,[12],inactive
same,outcome,[13],inactive
same,outcome,[14],inactive
same,outcome,[15],inactive
same,outcome,[16],inactive
same,outcome,[17],inactive
same,outcome,[18],inactive
same,caspase-3 activation,[19],-17.2%
same,Potency,[20],2.51 µM (active)
same,Potency,[21],inactive
same,Potency,[22],inactive

# — PubChem BioAssay (NCATS)
